Screening results (PubChem BioAssay)
KB-V1 cytotox = kills drug-selected multidrug resistant KB-V1 cells; KB-V1 MDR cells viability, CellTiter-Glo, 72 h; Potency, µM (doses to about 46.1 µM), usual class: cytotoxic; 400,000 tested, 3.4% active; AID 1347076; further: on the % scale 0 is the no-effect control and ±100 the full control effect; nearly all actives have a fitted effect of over 60% in size
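Drug-selected KB-V1 cells, grown in DMEM lacking phenol red with 10% FBS, receive compound titrations; after three days at 37 degrees C, surviving cell ATP is quantified by CellTiter-Glo luminescence and responses normalized and curve-fitted.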
SW480 rerep = induces DNA re-replication in SW480 colon adenocarcinoma cells; SW480 DNA re-replication, Hoechst DNA content imaging, 48 h; Potency, µM (titrated, usually from 46.1 µM), without a hit: at the top dose re-replication activation, most hits filed as activators; 340,000 tested, 1.8% active; AID 624297; further: % of control where 0% means no effect; nearly all actives have a fitted effect of over 55% in size
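Treated cells incubate 48 hr (37 C, 5% CO2), are stained 40 min with Hoechst, and nuclear fluorescence is enumerated; a rise in nuclei with high DNA signal marks re-replication.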
PTAP TSG101 blk = blocks PTAP/TSG101 interaction to inhibit HIV-1 budding; 340,000 tested, under 10 active; AID 493005; Fluorescence polarization, FITC-PTAP peptide / Tsg101 binding; Potency, µM (doses to about 115 µM), inactives show at the top dose activity change, negative = inhibition, most hits filed as inhibitors; active means well fitted inhibition curve with a large enough effect in the main read-out, with a control signal flat, not every such curve was filed as active; inconclusive means small, poorly fitted or top-dose-only effect, or effect the other way, or a change in a side signal; inactive means no such curve, though single readings can be large or run the other way; further: % of control where 0% means no effect
Target sequence (Q99816 whole entry, looked up): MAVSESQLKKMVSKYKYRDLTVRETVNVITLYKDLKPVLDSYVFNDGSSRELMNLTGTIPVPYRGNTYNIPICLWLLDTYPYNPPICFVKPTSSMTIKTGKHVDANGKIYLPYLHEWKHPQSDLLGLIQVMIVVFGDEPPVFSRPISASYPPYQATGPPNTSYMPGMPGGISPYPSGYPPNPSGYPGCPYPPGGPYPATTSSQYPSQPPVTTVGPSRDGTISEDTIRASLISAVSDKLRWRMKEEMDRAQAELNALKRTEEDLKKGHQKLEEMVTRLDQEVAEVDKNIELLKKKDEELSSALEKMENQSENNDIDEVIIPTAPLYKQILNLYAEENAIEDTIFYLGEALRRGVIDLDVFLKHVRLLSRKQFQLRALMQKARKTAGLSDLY
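Compounds were pin-transferred onto Tsg101 binding domain (10 uM final) in HEPES pH 7.5 buffer, then FITC-PTAP peptide was added at 50 nM final. After 20 min at RT, polarization reported peptide displacement across a qHTS concentration series.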
PINK1 modulator = modulators of PINK1 expression. PINK1 immunofluorescence, high-content cytometry, 24 h. Potency, µM (titrated, usually from 76.6 µM), for inactives: top-dose activation (PINK1 increase), usual class: activators. 410,000 tested, 0.2% active. AID 624263; active means well fitted activation curve with a large enough effect; inconclusive means small, poorly fitted or top-dose-only effect; cell line not stated here; further: % of control where 0% means no effect; nearly all actives have a fitted effect of over 65% in size
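PINK1 protein level read as immunofluorescence by microplate cytometer in a fixed, stained stable cell line after 24 h exposure to five compound concentrations, with CCCP as control.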
KB-3-1 tox = kills parental KB-3-1 adenocarcinoma cells. KB-3-1 viability, CellTiter-Glo ATP luminescence, 72 h. Potency, µM (series often up to 46.1 µM), most hits filed as cytotoxic. 400,000 tested, 1.4% active; further: on the % scale 0 is the no-effect control and ±100 the full control effect; nearly all actives have a fitted effect of over 60% in size
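Using CellTiter-Glo luminescence, growth of non-resistant KB-3-1 adenocarcinoma cells is assessed 72 h after pin-tool compound addition at 37 °C. Normalized responses across the concentration series yield fitted curves.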
MCF10A rerep = inducers of DNA re-replication in MCF 10A breast cells. 350,000 tested, 2.9% active. AID 624296. MCF 10A DNA re-replication, Hoechst nuclear intensity, 48 h. Potency, µM (series often up to 46.1 µM), for the others: at the highest dose activity, positive = re-replication, actives largely listed as activators; further: % of control where 0% means no effect; nearly all actives have a fitted effect of over 50% in size
Numbers without * were called inactive; i = inactive; ? = inconclusive; . = no result given; [ ] = dose if it differs, or a comment. The list is not random: actives were taken first. Their share in the collection is about 6.8%. Unless noted, the call rests on the fitted dose curve; in most records, active means well fitted curve in the direction sought with a large enough effect; inconclusive means small, poorly fitted or top-dose-only effect, or another doubt; inactive means no such curve, though single readings can be large; an effect the other way counts as inactive or inconclusive. Potency means the concentration at half of the fitted maximal effect.

SMILES | KB-V1 cytotox | SW480 rerep | PTAP TSG101 blk | PINK1 modulator | KB-3-1 tox | MCF10A rerep
Oc1ccccc1N1CCN(c2ncnc3scc(-c4ccc(F)cc4)c23)CC1 | i | ? | 0% | 0% | i | ?
CCS(=O)(=O)N1CCc2cc(C(=O)Nc3ccc(Br)cc3F)ccc21 | i | . | . | 3% | ? | .
CSc1ccc(S(=O)(=O)Nc2ccc3c4c(cccc24)CC3)cc1 | 15µM* | ? | -2% | ? | 18µM* | ?
C/C(=N\NC(=O)c1ccc(N2CCCC2=O)cc1)c1ccccc1 | i | 0% | -2% | 2% | i | -3%
COc1ccc(OC)c(NC(=O)c2nc(S(=O)(=O)Cc3ccc(F)cc3)ncc2Cl)c1 | . | . | . | 8% | . | .
Cc1cccc(C(=O)N2[C@@H](C(C)C)COc3cc(Br)ccc3S2(=O)=O)c1 | ? | 2% | 0% | ? | ? | 8.2µM*
Cc1cccc(OCCSc2nc(N)cc(N)n2)c1 | ? | 16µM* | -2% | 0% | ? | ?
O=C(NC1CCCCC1)c1cc([N+](=O)[O-])ccc1N1CCCCC1 | 9.2µM* | 0% | . | 5%[38.3 µM] | i | -6%
O=c1c2ccccc2nc(-c2cccs2)n1-c1cccc2ccccc12 | 23µM* | -131% | -1% | 1% | ? | 22%
COc1cc(/C=C2\SC(N)=NC2=O)cc(Cl)c1O | i | -3% | 31% | 4% | i | 0%
Cc1ccc(-c2nc(N3CCN(c4ccccc4Cl)CC3)c3ccccc3n2)cc1 | i | . | . | 3% | i | .
CCOC(=O)c1ccn(-c2nc(-c3cccc(OC)c3)cc(C(F)(F)F)n2)n1 | i | . | . | 3% | i | .
Cc1cc(C)c(S(=O)(=O)N2CCCOC2CNC(=O)C(=O)NCCc2c[nH]c3ccccc23)c(C)c1 (stereo not given) | 16µM* | 13% | -1% | -1% | i | -2%
O=C(c1ccc(Cl)c(S(=O)(=O)N2CCc3ccccc32)c1)N1CCN(c2ccccc2O)CC1 | 18µM* | 15% | 1% | 1% | i | ?
O=[N+]([O-])c1cc(Cl)c2cccnc2c1O | ? | ? | ? | 6% | ? | 2.6µM*
O=C(CSc1nnc(-c2cccnc2)n1Cc1ccco1)c1ccc(Br)cc1 | i | -17% | -5% | . | i | 23%
COc1ccc(C(=O)CSc2nnc(-c3ccccn3)n2Cc2ccco2)cc1 | 18µM* | -1% | -2% | 0% | i | 9%
O=C(CSCc1nc2ccccc2[nH]1)N1CCN(c2cccc(Cl)c2)CC1 | 21µM* | ? | -4% | 5%[38.3 µM] | ? | 1%
Cc1ccc(Cl)cc1NC(=O)C1CCCN(S(=O)(=O)c2cccc3cccnc23)C1 (stereo not given) | i | . | . | -1% | i | .
COc1cc2c(cc1OC)C(C)N(C(=O)CCNC(=O)c1ccccc1)CC2 (stereo not given) | i | -2% | -7% | 1% | i | 5%
Cn1cc(Br)c(C(=O)NN2C(=O)C3C(C2=O)C2C=CC3C23CC3)n1 (stereo not given) | i | 2% | -4% | 1% | i | 0.73µM*
Cc1c(C(=O)OCc2ccccc2)[nH]c2c1C(=O)CC(c1ccco1)C2 (stereo not given) | ? | ? | 0% | 2% | 0.58µM* | ?
CNS(=O)(=O)c1cccc(C(=O)OCC(=O)NC(C)CCc2ccccc2)c1 (stereo not given) | i | -9% | -3% | 0% | i | 4%
C/C(CCN1CCCCc2nc(C)c(C)cc21)=N\O[C@@H](C)CN1CCCCc2nc(C)c(C)cc21 | . | ? | . | . | . | 23µM*
C[C@H](CO)N1C[C@H](C)[C@@H](CN(C)C(=O)Nc2ccc(C(F)(F)F)cc2)Oc2c(NC(=O)Nc3ccc(C(F)(F)F)cc3)cccc2C1=O | ? | -4% | -2% | ? | 16µM* | ?
SMILES | KB-V1 cytotox | SW480 rerep | PTAP TSG101 blk | PINK1 modulator | KB-3-1 tox | MCF10A rerep
Cc1ccc(-c2n[nH]c(=S)n2Cc2ccccc2)cc1 | ? | ? | 1% | -11%[38.3 µM] | i | 13%
CS(=O)(=O)Nc1cccc(C2=NN(S(C)(=O)=O)C(c3ccc4c(c3)OCO4)C2)c1 (stereo not given) | i | ? | -6% | 2% | 15µM* | ?
CCCCN1C(=O)C(CC(=O)NCc2cccc3ccccc23)CC(C(=O)N(C(C)C)C(C)C)=C1C (stereo not given) | ? | . | . | 2% | i | .
Cc1cccc(NC2=Nc3ccccc3N3C2=Nc2c(c(C)nn2-c2ccccc2)C3c2ccc(O)c(O)c2)c1 (stereo not given) | ? | 7.3µM* | -7% | 18% | ? | ?
C/C(=N\NC(=S)NCc1ccccc1)c1ccc2ccccc2c1 | ? | ? | -1% | 2% | i | 16µM*
O=C(O)CNC(=O)c1ccc(OC(F)F)cc1 | i | -8% | -2% | 0%[38.3 µM] | i | 26%
CCC1CN(C(=O)Nc2ccc(Br)cc2F)c2ccccc2S1 (stereo not given) | i | . | . | 1% | i | .
Cc1cc([N+](=O)[O-])nn1CCCC(=O)N1CCN(c2ccc(F)cc2)CC1 | 18µM* | -54% | -2% | 2% | i | -5%
COc1ccc(-c2cc(C(F)F)n3ncc(C(=O)N4CCc5ccccc5C4)c3n2)cc1 | ? | 15µM* | -1% | -2% | i | ?
CCCn1cnnc1CNC(=O)[C@H]1O[C@@H](n2ccc(=O)[nH]c2=O)[C@H](O)[C@@H]1O | 18µM* | . | . | 0% | i | .
CCOc1ccc(C(=O)Nc2cnn(Cc3ccc(Cl)c(Cl)c3)c2)cc1 | 2.6µM* | 3% | 1% | 9%[38.3 µM] | ? | 0.65µM*
C=CCSC1=C(C#N)C(c2ccccc2Cl)C(C(=O)c2cccs2)C(O)(C(F)(F)F)N1 (stereo not given) | 16µM* | 4% | -4% | ? | ? | ?
Cc1ccccc1Cn1c(SCc2ccc(C(=O)NC(C)c3ccccc3)cc2)nc2ccncc21 (stereo not given) | i | . | . | 2% | i | .
CC1CCN(CCOc2cccc(Br)c2)CC1 | i | 1% | -1% | -1% | i | 11%
CCCCNC(=O)C(CC)n1c(SCc2cccc(F)c2)nc2ccncc21 (stereo not given) | i | . | . | 3% | i | .
COCC(=O)Nc1cc(C(=O)N2CCCOc3c(cccc3OC)C2)c2c(c1)nc(C1CCC1)n2C | . | . | . | 1% | . | .
COc1cccc(C(C(=O)NC2CCCC2)N2CCN(c3ncccc3C#N)CC2)c1OC (stereo not given) | ? | . | . | . | i | .
COC(=O)[C@@H]1CCCN1C(=O)c1cnn(-c2ncc3c(n2)-c2ccccc2CCC3)c1C1CC1 | . | . | . | 3% | . | .
COc1ccc(-c2cn3c(C)c(C(=O)NC(C)(C)C)sc3n2)cc1 | i | -12% | -1% | 0% | i | -1%
c1ccc(CSc2nnc(-c3ccco3)n2Cc2ccco2)cc1 | 21µM* | -1% | -2% | -3% | ? | -1%
